Consider 24 molecules from PubChem BioAssay AID371 (SRMLSC, 2006).

Where “and” joins values, the source holds several entries; their conditions need not be identical. Equal entries are not always repeated. Among all 3,300 compounds or so, about 280 (8.5%) were called active.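 Rule for the calls: active = mean growth inhibition over the two runs of 50% or more; inactive = mean growth inhibition under 50%.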 Many of the other results were omitted from the sample, so actives are more common in it than they were.

A short description of the experiment: A549 NSCLC cell proliferation inhibitors – ATP luminescence, human non-small cell lung line, primary screen (AID 371).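 Note: compound exposure lasted 72 h before the ATP read; 0% = untreated cell signal and 100% = no luminescence left.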 As to conditions: at 10 µM, hits give high values.
Turning to `CC(C)C1C(C#N)=C(N)Oc2n[nH]c(C(C)(C)C)c21` (centres undefined), the growth inhibition is -3.11% (inactive).
For the molecule `CN=c1sc2ccccc2n1CC(O)COCc1ccco1` (centres undefined), the growth inhibition is -6.68% (inactive).
Regarding `CC(NCCC(c1ccccc1)c1ccccc1)c1ccccc1` (centres undefined), the growth inhibition was 90.6% (active).
`CC12CCC(=O)N1c1c(sc3nc(N4CCOCC4)c4c(c13)CCCC4)C(=O)N2` (centres undefined): the growth inhibition was 4.33% (inactive).
The result for `Cc1ccccc1OCC(O)Cn1c(N2CCN(c3ccccc3)CC2)nc2c1c(=O)[nH]c(=O)n2C` (centres undefined) reads 3.03% (inactive); that for `c1ccc(-c2nnc3sc(Cc4cccs4)nn23)cc1`, 21.9% (inactive).
The result for `O=c1c(O)c(-c2ccc(O)cc2O)oc2cc(O)cc(O)c12` reads 4.21% (inactive).
Take `Brc1ccc(-c2cnnc(N3CCCC3)n2)cc1`: the growth inhibition was 24% (inactive).
Then `c1ccc2c(NCC3CCCO3)nc(-c3ccncc3)nc2c1` (centres undefined), with 13.1% (inactive); and `COc1ccc(OC)c(NC(=O)CSC2=C(C#N)C(c3ccco3)C3=C(CCCC3=O)N2)c1` (centres undefined), with 16.1% (inactive); and `c1ccc2c(c1)[nH]c1c(N3CCSCC3)ncnc12`, with 33.6% (inactive).
`N#Cc1nc(-c2ccccc2Cl)oc1N1CCCCC1`: the growth inhibition was 25.2% (inactive).
In the case of `CCCCNC(=O)c1c(N)n(/N=C/c2cccnc2)c2nc3ccccc3nc12`, the growth inhibition is 5.46% (inactive).
The result for `c1ccc(-c2ccc(C(c3ccccc3)n3ccnc3)cc2)cc1` (centres undefined) reads 78.7% (active); that for `COc1cccc(C(=O)OCCN(C)C(C)(C)C)c1`, 0.03% (inactive).
As for `CC1=C(C(=O)Nc2ccccc2)C(c2ccncc2)C(C#N)=C(SCC(=O)NC(C)C)N1` (centres undefined), the growth inhibition was 6.59% (inactive).
The result for `COc1cc(C(=O)Nc2ccc(O)cc2C(=O)O)ccc1OC(C)=O` reads 2.72% (inactive); that for `CCN(CC)CCCN1C(=O)C(=O)/C(=C(/O)c2ccc(Cl)cc2)C1c1ccccn1` (centres undefined), -16.8% (inactive); that for `O=C(C1=C(O)C(=O)N(CCCN2CCOCC2)C1c1ccccn1)c1cccs1` (centres undefined), 1.45% (inactive).
The result for `O=C(Nc1ccc2c(c1)OCCO2)c1ccc(Br)o1` reads 19.2% (inactive); that for `CC1(C)Cc2c(sc3ncn4nnnc4c23)CO1`, 0.79% (inactive).
The result for `O=S(=O)(c1ccccc1)N1CCC(N2CCN(c3ccccc3)CC2)CC1` reads 4.82% (inactive); that for `CCCCOc1cc(C(=O)NCCN(CC)CC)c2ccccc2n1`, 81.4% (active) and 70.4% (active).
Take `CCCCN(CCCC)c1nc2ccccc2nc1C(C#N)C(=O)NCCCOC` (centres undefined): the growth inhibition was 9.29% (inactive).
